Screens from PubChem.
In the library only some 3.8% were active in any assay of this set; here they are far more common.
ATXN2 expr inh: reduces ATXN2 reporter expression in HEK-293 cells; HEK-293 ATXN2-luciferase reporter, luminescence, 24 h; Potency, µM (highest dose often 57 µM), for inactives: at the top dose activity change, negative = inhibition, actives largely listed as inhibitors; 360,000 compounds, 0.72% hits; AID 1745845; note: % is set by controls: 0 for no effect and ±100 for the full control effect; nearly all actives have a fitted effect of over 55% in size
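qHTS (up to 57 uM final) was run with 24 h compound exposure of reporter cells at 37 °C. Each well was multiplexed: SteadyGlo luminescence measured ATXN2-luciferase expression after a fluorogenic Gly-Phe-AFC viability readout (25 uM final).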
A549 viability: kills or reduces viability of A549 cells in Nrf2 counter-screen. Potency, µM (titrated, usually from 46 µM), inactives show at the highest dose activity change, negative = cytotoxicity, most hits filed as inhibitors. 390,000 compounds, 0.16% hits. A549 ARE-Fluc cells, CellTiter-Fluor viability, 18-24 h; note: % is set by controls: 0 for no effect and ±100 for the full control effect
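Cytotoxicity counterscreen: CellTiter-Fluor fluorescence was measured in A549 ARE_Fluc cells after 18-24 h of compound exposure in a concentration series. The subsequent BugLite luminescent read reports ARE-luciferase activity.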
TGFb SMAD3 inh: TGF-b pathway inhibition; HepG2 CAGA-GFP TGF-b/SMAD3 reporter, GFP fluorescence, 18 h; TGF-beta stimulated, 500 pg/mL final; Potency, µM (series often up to 46.1 µM), without a hit: at the highest dose activity, negative = inhibition, most hits filed as inhibitors; 410,000 compounds, 1.2% hits; note: % is set by controls: 0 for no effect and ±100 for the full control effect; nearly all actives have a fitted effect of over 65% in size
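Inhibition of TGF-beta-driven CAGA-GFP reporter expression in HEPG2 cells is measured by cellular GFP fluorescence after 18 h stimulation with 500 pg/mL recombinant TGF-beta in 1% FBS medium at 37 degrees C.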
Nrf2 block: Nrf2 pathway inhibition; AID 504444; Potency, µM (series often up to 46 µM), inactives show at the top dose activity change, negative = inhibition, usual class: inhibitors; A549 ARE-Fluc reporter, luciferase luminescence, 18-24 h; 360,000 compounds, 2.1% hits; note: % is set by controls: 0 for no effect and ±100 for the full control effect; nearly all actives have a fitted effect of over 60% in size
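Nrf2 function is reported as luminescence of an ARE-controlled luciferase in A549 cells. Compounds were tested at several concentrations, and a CellTiter-Fluor read on the same wells flagged cytotoxicity.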
HepG2 viability: HepG2 cytotoxicity, counter-screen for TGF-b inhibitors | 410,000 compounds, 0.76% hits | HepG2 CAGA-GFP viability, ATP luminescence, 18 h | AID 588856 | Potency, µM (top dose mostly 46.1 µM), for the others: top-dose activity change, negative = cytotoxicity, most hits filed as cytotoxic
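HepG2 CAGA-GFP cells (1000/well, DMEM with 1% FBS) received compound, then TGF-beta at 500 pg/mL final, and were incubated 18 hours at 37 degrees C. Viability was read by CellTiter-Glo luminescence. Media-only wells were set as complete cell-killing and DMSO as no toxicity.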
ATXN viability: viability counter-screen for ATXN expression inhibitors. S2 cells (HEK-293 line with an ATXN2-luciferase reporter) viability, CellTiter-Fluor protease fluorescence, 24 h. Potency, µM (highest dose often 56.7 µM), usual class: cytotoxic. 400,000 compounds, 0.49% hits; note: nearly all actives have a fitted effect of over 40% in size
Active calls of the source: *; i = inactive; ? = inconclusive; . = no result shown; [ ] = another dose, or the depositor's remark. Calls come from the whole dose curve; as a rule, active = well fitted curve in the direction sought with a large enough effect; inconclusive = small, poorly fitted or top-dose-only effect, or another doubt; inactive = no such curve, though single readings can be large; an effect the other way counts as inactive or inconclusive. Potency is the fitted concentration of half-maximal effect.

SMILES	ATXN2 expr inh	A549 viability	TGFb SMAD3 inh	Nrf2 block	HepG2 viability	ATXN viability
Cc1onc(-c2ccccc2Cl)c1C(=O)NCc1nc(-c2ccc(C(F)(F)F)cc2)no1	0%	0%	?	26µM*	18%	i
N#Cc1c(N)n(CCNC(=O)c2ccc(Cl)cc2)c2nc3ccccc3nc12	-23%	10%	-3%	9.2µM*	-9%	i
CNC(=O)[C@@H]1C[C@H](Sc2nc3ccccc3[nH]2)CN1Cc1cccc(C(F)(F)F)c1	.	.	.	.	.	i
O=C(NNC1=C(C(=O)C(F)(F)F)CCC1)c1ccc(Cl)cc1	?	?	11µM*	?	10µM*	?
O=S(=O)(c1ccccc1)c1ccc(NCc2ccco2)cc1	-16%	9%	-1%	-9%	-3%	i
c1ccc(CCCNCCCn2cnc3c(OCc4ccccc4)ncnc32)cc1	?	1%	?	17%	-100%	25µM*
COc1ccc(Cl)cc1NC(=O)CCCS(=O)(=O)c1nc(-c2ccc(OC)c(OC)c2)cc(C(F)(F)F)n1	.	-7%	2.8µM*	9%[9.27 µM]	14µM*	.
Cc1cccc(COC(=O)C(Cc2ccccc2)NC(N)=O)c1 (stereo unspecified)	0%	-6%	-20%	-14%	5%	i
CCOc1cc(Br)cc(/C=C2\SC(=Nc3ccccc3)NC2=O)c1O	.	-5%	10µM*	-11%	-82%	?
CCOc1ccc(Nc2nc(NCC3CCCO3)c3ccccc3n2)cc1 (stereo unspecified)	?	?	11µM*	?	-51%	?
CC(C(=O)Nc1ccc(C(=O)O)cc1)N1C(=O)c2ccccc2C1=O (stereo unspecified)	4%	-5%	-24%	7%	-2%	i
COc1cccc(NC(=O)c2nc(SC)ncc2Cl)c1	-17%	2%	-1%	1%	-11%	i
CCOC(=O)c1cc2c(=O)n3ccccc3nc2n(CCOC)c1=NC(=O)C(C)(C)C	-3%	?	1%	10%	7.9µM*	.
N#CC1=C2SCC(O)(c3ccccc3)N2C(=O)CC1c1ccccc1F (stereo unspecified)	-7%	-6%	4%	10µM*	-34%	?
CCOc1ccc(N2CC(c3nc4ccccc4n3CCCOc3ccccc3)CC2=O)cc1 (stereo unspecified)	?	?	11µM*	?	-8%	.
Cc1cc(C)n(-c2ccc(C(=O)Nc3ccc(C)c(S(=O)(=O)N(C)C)c3)cc2)n1	-14%	?	-9%	18µM*	-11%	i
COc1ccc(CC2C(=O)Nc3ccc(Br)cc32)cc1OC (stereo unspecified)	.	2%	-19%	-7%	16µM*	.
COc1cccc(OC)c1C(=O)NNC(=O)c1cccc(COc2ccc3c(c2)CCC3)c1	5.6µM*	14%	-2%	?	-25%	i
COc1ccccc1N(C(=O)c1snc(C(N)=O)c1N)C(C(=O)NCCC(C)C)c1ccco1 (stereo unspecified)	4%	-1%[1.84 µM]	-1%	?	-21%	i
CSc1ccc(CN2CCN(C(=O)CC(C)C)CC2)cc1	-16%	0%	-20%	26µM*	-22%	i
Cc1ccc(S(=O)(=O)NCC(=O)OCc2nnc(-c3ccccc3)o2)cc1	4%	1%	7%	7%	1%	i
COc1ccc(-c2cc3nc(C)cc(-c4ccc(OC)cc4)n3n2)cc1	5%	12%	-27%	11%	-40%	i
COc1ccc(NC(=O)NNC(=O)COc2ccc(Cl)cc2C)cc1OC	-3%	?	4%	?	-24%	i
O=C(CSc1nc(-c2cccs2)cc(C(F)(F)F)n1)Nc1cc(OCC(F)(F)F)cc([N+](=O)[O-])c1	?	-4%	-5%	?	19%	16µM*
C=C1CCN(C(CC(C)C)C(=O)NCCCc2ccccc2)S(=O)(=O)c2ccccc21 (stereo unspecified)	.	29%	11µM*	20%	-33%	.
SMILES	ATXN2 expr inh	A549 viability	TGFb SMAD3 inh	Nrf2 block	HepG2 viability	ATXN viability
CCN(C(=O)COC(=O)c1cc2ccccc2cc1OC)c1c(N)n(Cc2ccccc2)c(=O)[nH]c1=O	-12%	-3%	-3%	-18%	-21%	i
COc1ccc(OCC(O)CN(CC(O)COc2ccc(OC)cc2)c2cccc(O)c2)cc1 (stereo unspecified)	-8%	3%	-28%	-5%	10µM*	i
Cc1ccc(S(=O)(=O)c2cn(Cc3ccccc3Cl)c3ccc(F)cc3c2=O)cc1	-9%	11%	0%	-3%	-16%	i
O=C(c1ccc(Cl)c(S(=O)(=O)N2CCCCC2)c1)N1CCN(c2ccccc2)CC1	-26%	-18%	?	23µM*	6%	i
Cc1cccc2sc(NNC(=O)c3cc(-c4cccs4)nc4ccccc34)nc12	?	?	?	23µM*	-41%	?
CC(C)Cc1nnc(NC(=O)C2CC(=O)N(c3ccc4c(c3)OCCO4)C2)s1 (stereo unspecified)	-8%	9%	?	-20%	-21%	i
CN(CC(=O)Nc1ccc(F)cc1F)S(=O)(=O)c1ccc(C(=O)N2CCOCC2)s1	-3%	1%	-4%	.	12%	i
CCc1ccccc1NC(=O)c1ccc2c(O)c(S(=O)(=O)c3ccc(OC)cc3)c(=O)[nH]c2c1	3%	3%	-14%	-15%	-7%	i
Cn1c(/C=C/c2ccc(Br)cc2)c([N+](=O)[O-])c(=O)n(C)c1=O	?	?	?	21µM*	-63%	?
O[C@@H]1CN(CC2CCCCC2)[C@@H](c2ccccc2)C[C@H]1n1cc(C2CC2)nn1	-30%	.	-1%	.	-5%	?
CCOc1ccc(/C=N/NC(=O)C(O)c2ccccc2)c(O)c1 (stereo unspecified)	32µM*	-6%	0%	-4%	-8%	i
COc1ccccc1C(C)Nc1nc(-c2cccnc2)nc2ccccc12 (stereo unspecified)	?	-2%	?	-11%	2%	i
Nc1[nH]n2c(=O)cc(-c3ccccc3)nc2c1N=Nc1ccccc1	?	?	-16%	.	-30%	32µM*
COc1ccccc1N1CCN(C2CCCN(C(=O)CCc3ccccn3)C2)CC1 (stereo unspecified)	-5%	-2%	6%	-1%	0%	i
O=C1CCc2cc(S(=O)(=O)Nc3cccc(Br)c3)ccc2N1	.	-2%	.	?	.	.
